Measured values published in the supplement of paper PMC11732987, “Enantioselective OTUD7B fragment discovery through chemoproteomics screening and high-throughput optimisation” (Communications Chemistry, 2025).

What was measured:
Assay in all cases: log2 ratio of Biotin-Ahx-Ub-VS probe labelling (fragment/DMSO); higher = less target engagement (more negative = stronger competition), active = hit call of the paper (q ≤ 0.05, log2 ratio ≤ -1)
Details in all cases: compound concentration: 200 uM; treatment time: 3 h
USP34 = USP34 (UniProt Q70CQ2)
USP34, sequence (Q70CQ2 whole entry, the tested form may be a part): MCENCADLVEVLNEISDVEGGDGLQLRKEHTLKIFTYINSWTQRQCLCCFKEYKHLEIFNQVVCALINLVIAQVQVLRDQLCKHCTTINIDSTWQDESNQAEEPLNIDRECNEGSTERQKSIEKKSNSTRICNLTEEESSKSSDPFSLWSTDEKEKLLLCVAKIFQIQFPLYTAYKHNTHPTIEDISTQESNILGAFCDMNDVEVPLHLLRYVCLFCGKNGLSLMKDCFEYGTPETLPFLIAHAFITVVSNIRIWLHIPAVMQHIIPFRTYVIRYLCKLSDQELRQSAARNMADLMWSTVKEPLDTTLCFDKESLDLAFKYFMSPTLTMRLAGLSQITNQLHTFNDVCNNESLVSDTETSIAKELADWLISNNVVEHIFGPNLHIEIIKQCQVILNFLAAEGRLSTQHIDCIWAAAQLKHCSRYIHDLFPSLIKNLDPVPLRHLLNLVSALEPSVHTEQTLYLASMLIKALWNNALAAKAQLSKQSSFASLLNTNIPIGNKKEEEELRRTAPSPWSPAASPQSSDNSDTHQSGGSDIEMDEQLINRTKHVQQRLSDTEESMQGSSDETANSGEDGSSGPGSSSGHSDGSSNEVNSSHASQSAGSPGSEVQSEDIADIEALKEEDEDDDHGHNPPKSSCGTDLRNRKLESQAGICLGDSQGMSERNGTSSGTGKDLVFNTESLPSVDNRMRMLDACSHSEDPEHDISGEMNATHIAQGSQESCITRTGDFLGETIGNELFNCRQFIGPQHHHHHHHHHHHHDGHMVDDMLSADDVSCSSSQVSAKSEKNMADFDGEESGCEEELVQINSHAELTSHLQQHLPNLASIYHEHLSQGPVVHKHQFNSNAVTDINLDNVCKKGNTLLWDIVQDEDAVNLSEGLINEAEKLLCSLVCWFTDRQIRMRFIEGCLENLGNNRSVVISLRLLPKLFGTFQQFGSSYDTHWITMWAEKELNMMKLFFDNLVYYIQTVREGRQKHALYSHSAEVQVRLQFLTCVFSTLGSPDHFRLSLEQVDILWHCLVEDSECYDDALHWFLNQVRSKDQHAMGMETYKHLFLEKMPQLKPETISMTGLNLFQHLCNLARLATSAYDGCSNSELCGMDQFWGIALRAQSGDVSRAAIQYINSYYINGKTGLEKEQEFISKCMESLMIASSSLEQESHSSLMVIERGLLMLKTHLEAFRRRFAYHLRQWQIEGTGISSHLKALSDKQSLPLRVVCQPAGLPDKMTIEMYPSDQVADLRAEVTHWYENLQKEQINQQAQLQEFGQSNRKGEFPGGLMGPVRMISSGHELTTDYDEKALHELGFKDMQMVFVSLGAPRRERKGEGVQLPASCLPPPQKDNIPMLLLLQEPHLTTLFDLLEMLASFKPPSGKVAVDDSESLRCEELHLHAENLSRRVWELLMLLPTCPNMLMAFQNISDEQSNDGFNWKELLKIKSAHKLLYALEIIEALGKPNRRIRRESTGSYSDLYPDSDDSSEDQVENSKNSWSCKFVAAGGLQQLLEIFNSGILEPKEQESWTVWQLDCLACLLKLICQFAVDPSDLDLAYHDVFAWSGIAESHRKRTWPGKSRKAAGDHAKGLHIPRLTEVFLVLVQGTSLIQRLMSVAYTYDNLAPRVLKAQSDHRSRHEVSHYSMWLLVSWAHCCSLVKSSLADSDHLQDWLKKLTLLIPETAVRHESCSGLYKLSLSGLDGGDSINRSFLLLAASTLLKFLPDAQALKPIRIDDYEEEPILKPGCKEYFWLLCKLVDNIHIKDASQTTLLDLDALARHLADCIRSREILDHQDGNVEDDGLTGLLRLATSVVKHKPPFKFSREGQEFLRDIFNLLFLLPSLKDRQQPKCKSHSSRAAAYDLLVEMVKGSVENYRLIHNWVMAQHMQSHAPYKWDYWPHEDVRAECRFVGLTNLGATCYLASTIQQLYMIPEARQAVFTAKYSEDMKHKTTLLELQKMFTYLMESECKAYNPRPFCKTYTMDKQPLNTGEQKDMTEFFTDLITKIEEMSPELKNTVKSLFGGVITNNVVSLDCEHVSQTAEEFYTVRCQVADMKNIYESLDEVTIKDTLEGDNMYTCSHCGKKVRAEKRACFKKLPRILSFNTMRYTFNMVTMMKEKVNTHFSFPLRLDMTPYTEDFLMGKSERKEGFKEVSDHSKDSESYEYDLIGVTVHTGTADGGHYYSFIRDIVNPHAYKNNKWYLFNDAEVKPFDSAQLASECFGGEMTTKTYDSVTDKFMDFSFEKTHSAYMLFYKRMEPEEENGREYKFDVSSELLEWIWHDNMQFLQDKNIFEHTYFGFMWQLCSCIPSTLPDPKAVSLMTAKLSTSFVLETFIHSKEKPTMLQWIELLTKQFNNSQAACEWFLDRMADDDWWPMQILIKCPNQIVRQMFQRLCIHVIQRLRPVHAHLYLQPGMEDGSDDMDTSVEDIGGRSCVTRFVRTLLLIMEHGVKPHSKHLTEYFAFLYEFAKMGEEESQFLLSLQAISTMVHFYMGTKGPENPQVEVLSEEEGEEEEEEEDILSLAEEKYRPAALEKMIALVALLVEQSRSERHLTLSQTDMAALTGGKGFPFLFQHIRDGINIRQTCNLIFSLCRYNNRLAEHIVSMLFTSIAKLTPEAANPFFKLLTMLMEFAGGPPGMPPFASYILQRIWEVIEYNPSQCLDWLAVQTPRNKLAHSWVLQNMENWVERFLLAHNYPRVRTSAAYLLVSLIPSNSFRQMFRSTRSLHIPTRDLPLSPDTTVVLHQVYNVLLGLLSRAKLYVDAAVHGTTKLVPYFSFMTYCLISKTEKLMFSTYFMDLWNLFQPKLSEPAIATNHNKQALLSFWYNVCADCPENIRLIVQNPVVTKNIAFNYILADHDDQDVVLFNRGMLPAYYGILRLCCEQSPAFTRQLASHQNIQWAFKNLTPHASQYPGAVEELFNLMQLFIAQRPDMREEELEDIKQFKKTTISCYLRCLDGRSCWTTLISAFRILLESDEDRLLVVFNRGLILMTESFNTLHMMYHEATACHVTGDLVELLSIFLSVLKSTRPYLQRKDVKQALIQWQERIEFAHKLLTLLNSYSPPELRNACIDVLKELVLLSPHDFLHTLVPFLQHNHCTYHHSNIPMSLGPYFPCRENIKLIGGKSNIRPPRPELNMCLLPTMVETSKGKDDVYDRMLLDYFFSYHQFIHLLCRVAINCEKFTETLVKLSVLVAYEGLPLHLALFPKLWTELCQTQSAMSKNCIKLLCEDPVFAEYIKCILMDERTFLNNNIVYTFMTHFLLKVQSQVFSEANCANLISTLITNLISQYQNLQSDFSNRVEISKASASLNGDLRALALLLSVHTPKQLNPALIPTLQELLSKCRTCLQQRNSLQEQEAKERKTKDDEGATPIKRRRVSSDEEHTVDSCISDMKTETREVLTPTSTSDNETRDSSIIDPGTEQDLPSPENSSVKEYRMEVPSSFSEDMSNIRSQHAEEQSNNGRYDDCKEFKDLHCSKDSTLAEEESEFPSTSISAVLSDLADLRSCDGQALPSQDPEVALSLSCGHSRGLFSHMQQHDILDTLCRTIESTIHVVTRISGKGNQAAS
In short: (§1)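 Values give the average log2 ratio of fragment to vehicle, assessed by unpaired t-test on global-median-normalised Spectronaut label-free quantities. Proteins needed ≥2 unique peptides. HEK293T lysate (495 µg per sample) was treated in triplicate with fragment at 200 µM or vehicle for 3 h and then with Biotin-Ahx-Ub-VS at 0.5 µM final for 1 h. Labelled DUBs were NeutrAvidin-enriched, digested and run by diaPASEF LC-MS/MS.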

USP36 = biological target: T1, USP36 (UniProt Q9P275)
T1 sequence (whole entry): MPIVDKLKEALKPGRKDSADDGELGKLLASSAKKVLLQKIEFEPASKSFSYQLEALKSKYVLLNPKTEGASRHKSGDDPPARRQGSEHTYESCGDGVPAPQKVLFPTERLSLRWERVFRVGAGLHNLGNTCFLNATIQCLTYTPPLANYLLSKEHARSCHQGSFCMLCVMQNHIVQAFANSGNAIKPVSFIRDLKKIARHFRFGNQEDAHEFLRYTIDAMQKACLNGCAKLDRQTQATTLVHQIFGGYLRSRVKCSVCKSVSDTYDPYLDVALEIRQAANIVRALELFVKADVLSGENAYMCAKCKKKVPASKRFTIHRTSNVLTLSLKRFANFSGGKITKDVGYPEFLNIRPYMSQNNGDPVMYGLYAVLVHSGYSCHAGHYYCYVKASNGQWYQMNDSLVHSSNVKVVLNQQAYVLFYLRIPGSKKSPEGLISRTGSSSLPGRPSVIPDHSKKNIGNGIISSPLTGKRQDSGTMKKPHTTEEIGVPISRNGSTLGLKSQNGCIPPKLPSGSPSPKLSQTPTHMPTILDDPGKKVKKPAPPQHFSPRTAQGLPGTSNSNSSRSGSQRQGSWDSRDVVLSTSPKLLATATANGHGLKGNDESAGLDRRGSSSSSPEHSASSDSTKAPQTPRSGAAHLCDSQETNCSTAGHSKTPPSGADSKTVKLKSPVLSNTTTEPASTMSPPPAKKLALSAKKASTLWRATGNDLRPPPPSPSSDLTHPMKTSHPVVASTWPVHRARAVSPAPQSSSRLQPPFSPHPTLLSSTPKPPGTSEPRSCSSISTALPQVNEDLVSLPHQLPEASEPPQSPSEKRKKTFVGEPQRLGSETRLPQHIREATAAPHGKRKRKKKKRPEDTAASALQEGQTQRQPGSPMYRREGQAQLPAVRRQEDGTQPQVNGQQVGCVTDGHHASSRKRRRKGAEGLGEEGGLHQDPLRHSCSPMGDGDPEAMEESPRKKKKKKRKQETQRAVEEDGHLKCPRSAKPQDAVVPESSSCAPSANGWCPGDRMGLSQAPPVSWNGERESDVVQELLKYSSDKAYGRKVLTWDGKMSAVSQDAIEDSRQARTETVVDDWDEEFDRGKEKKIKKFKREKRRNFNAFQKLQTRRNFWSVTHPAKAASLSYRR
In short: as §1

USP38 = biological target: T2, USP38 (UniProt Q8NB14)
T2 sequence (whole entry): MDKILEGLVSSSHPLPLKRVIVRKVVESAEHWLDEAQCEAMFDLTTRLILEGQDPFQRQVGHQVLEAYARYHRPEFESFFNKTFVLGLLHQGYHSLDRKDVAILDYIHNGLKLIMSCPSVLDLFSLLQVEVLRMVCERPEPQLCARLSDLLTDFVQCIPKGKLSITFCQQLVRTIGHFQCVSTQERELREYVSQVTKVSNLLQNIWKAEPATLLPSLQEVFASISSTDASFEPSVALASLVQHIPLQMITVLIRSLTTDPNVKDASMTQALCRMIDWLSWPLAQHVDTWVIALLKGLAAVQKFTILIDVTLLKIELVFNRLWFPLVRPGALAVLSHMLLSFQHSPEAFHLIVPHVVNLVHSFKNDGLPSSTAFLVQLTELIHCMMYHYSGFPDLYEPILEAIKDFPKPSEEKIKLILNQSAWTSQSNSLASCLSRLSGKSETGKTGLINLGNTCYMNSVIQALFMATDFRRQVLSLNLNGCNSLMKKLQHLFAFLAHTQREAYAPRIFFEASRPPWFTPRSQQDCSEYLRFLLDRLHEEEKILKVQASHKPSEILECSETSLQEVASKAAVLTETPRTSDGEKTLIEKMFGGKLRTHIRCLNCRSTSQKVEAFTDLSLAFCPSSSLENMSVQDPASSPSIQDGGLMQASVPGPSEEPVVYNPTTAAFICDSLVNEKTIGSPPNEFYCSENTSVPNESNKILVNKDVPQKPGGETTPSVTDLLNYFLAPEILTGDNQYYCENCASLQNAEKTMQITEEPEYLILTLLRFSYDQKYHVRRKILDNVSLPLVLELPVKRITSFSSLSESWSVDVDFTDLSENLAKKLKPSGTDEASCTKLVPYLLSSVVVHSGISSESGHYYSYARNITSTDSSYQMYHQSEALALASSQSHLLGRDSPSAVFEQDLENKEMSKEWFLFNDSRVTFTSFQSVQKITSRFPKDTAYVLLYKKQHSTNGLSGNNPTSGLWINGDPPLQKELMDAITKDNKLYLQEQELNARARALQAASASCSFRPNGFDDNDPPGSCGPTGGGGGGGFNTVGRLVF
In short: as §1

USP39 = biological target: T3, USP39 (UniProt Q53GS9)
T3 sequence (whole entry): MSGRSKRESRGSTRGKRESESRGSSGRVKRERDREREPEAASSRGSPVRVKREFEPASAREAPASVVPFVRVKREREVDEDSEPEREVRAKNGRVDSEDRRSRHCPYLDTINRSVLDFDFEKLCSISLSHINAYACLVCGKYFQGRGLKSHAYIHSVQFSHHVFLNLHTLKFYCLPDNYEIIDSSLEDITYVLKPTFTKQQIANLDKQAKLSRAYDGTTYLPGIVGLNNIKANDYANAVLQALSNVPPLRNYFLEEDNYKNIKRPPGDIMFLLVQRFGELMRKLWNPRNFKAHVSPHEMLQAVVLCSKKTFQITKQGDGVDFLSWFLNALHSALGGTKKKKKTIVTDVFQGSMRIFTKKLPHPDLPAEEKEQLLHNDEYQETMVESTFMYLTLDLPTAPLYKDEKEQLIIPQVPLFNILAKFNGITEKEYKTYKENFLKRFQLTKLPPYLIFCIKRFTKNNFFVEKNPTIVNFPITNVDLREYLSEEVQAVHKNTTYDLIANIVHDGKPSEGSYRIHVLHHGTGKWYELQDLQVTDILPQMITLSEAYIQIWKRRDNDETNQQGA
In short: as §1

USP4 = biological target: T4, USP4 (UniProt Q13107)
T4 sequence (whole entry): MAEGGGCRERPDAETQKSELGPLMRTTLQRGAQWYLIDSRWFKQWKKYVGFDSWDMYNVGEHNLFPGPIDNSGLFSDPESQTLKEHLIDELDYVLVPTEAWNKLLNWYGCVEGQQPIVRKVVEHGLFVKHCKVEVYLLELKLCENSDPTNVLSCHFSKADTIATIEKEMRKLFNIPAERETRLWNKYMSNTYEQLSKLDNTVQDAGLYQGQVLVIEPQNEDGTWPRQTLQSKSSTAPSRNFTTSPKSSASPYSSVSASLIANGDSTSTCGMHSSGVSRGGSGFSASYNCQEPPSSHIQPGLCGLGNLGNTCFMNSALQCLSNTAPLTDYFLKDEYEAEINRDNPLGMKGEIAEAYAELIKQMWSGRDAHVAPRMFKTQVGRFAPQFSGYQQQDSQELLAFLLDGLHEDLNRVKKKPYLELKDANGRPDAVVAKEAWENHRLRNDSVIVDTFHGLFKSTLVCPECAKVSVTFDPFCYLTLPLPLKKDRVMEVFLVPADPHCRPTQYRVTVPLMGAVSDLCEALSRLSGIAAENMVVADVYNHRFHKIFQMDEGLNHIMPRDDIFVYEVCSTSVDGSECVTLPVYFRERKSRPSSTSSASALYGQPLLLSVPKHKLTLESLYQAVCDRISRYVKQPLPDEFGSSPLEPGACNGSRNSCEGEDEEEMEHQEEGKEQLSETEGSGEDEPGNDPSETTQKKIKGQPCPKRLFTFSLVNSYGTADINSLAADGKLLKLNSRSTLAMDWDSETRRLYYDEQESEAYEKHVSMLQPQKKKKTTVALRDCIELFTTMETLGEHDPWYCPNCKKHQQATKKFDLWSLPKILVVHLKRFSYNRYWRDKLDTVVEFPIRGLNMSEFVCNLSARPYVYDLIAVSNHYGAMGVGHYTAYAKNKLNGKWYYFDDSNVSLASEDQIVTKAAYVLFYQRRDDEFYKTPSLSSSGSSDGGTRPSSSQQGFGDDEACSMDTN
In short: as §1

Measured: log2 ratio of Biotin-Ahx-Ub-VS probe labelling

O=C(CCl)NCc1ccc2c(c1)OCO2
inactive: USP34 0.112 | USP36 0.129 | USP38 -0.0864 | USP39 0.0456 | USP4 0.0604
